The results in this text go back to PubChem BioAssay AID1875 (Broad Institute, 2009).

In all, about 300,000 compounds went through this assay and about 65 (0.02%) were called active.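 The calls were made as follows: active = lowest replicate activity score at least 50, where 100 means six control SD above control mean; inconclusive = lowest score under 50 but half or more replicates reach 50; inactive = the rest.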 The full list was thinned out, with actives kept by preference.

This assay is described as follows: perturbers of mRNA poly(A) processing – luminescence, S. cerevisiae, primary screen (AID 1875).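 Also: yeast exposed to compound for 9 h at 30 °C; higher score means more reporter readthrough which indicates perturbed polyadenylation.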 Particulars: S. cerevisiae SKY197-pL101 polyadenylation reporter, beta-gal luminescence; at 12 µM; stronger effect = higher value; efflux-impaired pdr1/pdr3 knockout yeast; score 100 = 6 SD above DMSO.
As to `CCN(CC)Cc1c(C(=O)N/N=C/c2cccc(OCc3ccc(F)cc3)c2)nnn1-c1nonc1N`, the activity score is -15.4% (inactive).
In the case of `CC(=O)c1ccc(S(=O)(=O)N2CCN(c3nc4c(C)c(C)ccc4cc3C#N)CC2)cc1` it was 13.6% (inactive); in that of `COc1ccc(-n2c(O)c(C=NCC(c3ccco3)N3CCCC3)c3ccccc3c2=O)cc1OC` (stereo not given), 6.18% (inactive); in that of `O=C(NCc1ccccc1)C1=C[C@@H](c2ccc(C(F)(F)F)cc2)C[C@@H](OCc2ccc(CO)cc2)O1`, 4.63% (inactive).
Regarding `Cc1ccc(CNC(=O)Cn2c(=O)c3sccc3n(Cc3cccc([N+](=O)[O-])c3)c2=O)cc1`, the activity score is -7.25% (inactive).
Under `COc1ccc(N2CCN(CCNC(=O)Nc3cc(Cl)ccc3Cl)CC2)cc1` stands -1.83% (inactive).
Under `O=[N+]([O-])c1cc(C(F)(F)F)ccc1NCCc1ccncc1` stands -17.4% (inactive); under `COC(=O)c1c(C)[nH]c(C(=O)/C=C/c2ccc(Cl)cc2)c1C`, -2.04% (inactive).
On to `COc1ccccc1N1CCN(S(=O)(=O)c2ccc3c(c2)NC(=O)CS3)CC1`, for which the activity score was 9.75% (inactive).
For the compound `Cc1ccc(NC(=O)c2cc3ccccc3o2)cc1`, the activity score was -13.9% (inactive).
Under `O=C(NCc1ccccc1Cl)NC(=O)c1csc([N+](=O)[O-])c1` stands 8.38% (inactive); under `COc1ccc2oc(=N)c(C(=O)Nc3ccc(Br)cc3)cc2c1`, 0.299% (inactive).
Under `CC(C)(C)c1ccccc1NC(=O)CN1C(=O)NC2(CCCC2)C1=O` stands 9.67% (inactive); under `COC(=O)c1ccccc1NC(=O)C1CCN(C(=O)N2CCOc3ccccc32)CC1`, 8.38% (inactive).
In the case of `Cc1cc(C)nc(NS(=O)(=O)c2ccc(N/C=C\C(=O)c3cccs3)cc2)n1` it was -11% (inactive); in that of `COc1cc(CNc2ncn[nH]2)ccc1OCc1ccccc1C`, 5.71% (inactive); in that of `COc1ccc(CCN(C)C(=O)C23CC4CC(CC(Cl)(C4)C2)C3)cc1OC`, 5.22% (inactive).
Turning to `COc1ccc(C(CNC(=O)c2ccc(S(=O)(=O)Nc3ccccc3F)cc2)N(C)C)cc1` (stereo not given), the activity score is 4.77% (inactive).
In the case of `O=C(NN1C(=O)C2C3C=CC(O3)C2C1=O)c1ccncc1` (stereo not given) it was 2.42% (inactive).
In the case of `CCOC(=O)N1CCN(CC(=O)n2c(C)c(C)c3ccccc32)CC1` it was -9.64% (inactive); in that of `Cc1cccc(N(C(=O)c2sc(C)nc2C)C(C(=O)NCC2CCCO2)c2ccccc2)c1` (stereo not given), -7.81% (inactive); in that of `O=S(=O)(NCCc1ccc(Cl)cc1)c1cccs1`, 14.8% (inactive).
Under `Cc1ccc(CNC(=O)CCCNC(=O)c2ccc(Cl)cc2)n1C` stands -18.6% (inactive); under `COc1ccc([N+](=O)[O-])cc1N(CC(O)CN(CC(C)C)CC(C)C)S(=O)(=O)c1ccc(C)cc1` (stereo not given), 12.6% (inactive); under `CC(C)(C)N(Cc1ccccc1)C(=O)COC(=O)CCc1c[nH]c2ccccc12`, 9.29% (inactive).
For the compound `Cc1cccn2c(CN(C)C3CCCc4ccccc43)c(C(=O)N3CCOCC3)nc12` (stereo not given), the activity score is 10.7% (inactive).
Under `CCC(Cc1ccccc1)NC(=O)C1CCCCC1` (stereo not given) stands 15.5% (inactive); under `COc1cc(/C=C/C(=O)OCC(=O)NC(=O)NCc2ccccc2)ccc1OCC#N`, -0.558% (inactive); under `S=C(c1ccc(-c2ccccc2)o1)N1CCCCC1`, -23.1% (inactive).
Turning to `O=C(NCc1ccco1)c1ccc(NS(=O)(=O)c2cccc([N+](=O)[O-])c2)cc1`, the activity score is -6.5% (inactive).
Under `CN(CCOc1ccccc1)Cc1nc2cc(Cl)ccc2c(=O)[nH]1` stands 6.63% (inactive); under `COc1ccc(N2CCN(CCNC(=O)c3nnc(Cc4c(F)cccc4Cl)o3)CC2)cc1`, -12.7% (inactive); under `COc1cc(NS(=O)(=O)c2ccc(NC(=O)c3ccc([N+](=O)[O-])cc3)cc2)ncn1`, -0.0482% (inactive).
In the case of `O=C1N(Cc2ccc3c(c2)OCO3)c2ccccc2C1(O)c1c[nH]c2ccccc12` (stereo not given) it was -1.62% (inactive).
In the case of `CCCOc1ccc(-c2c(C(=O)N/N=C/c3ccco3)nnn2-c2nonc2N)cc1` it was -8.58% (inactive); in that of `O=C(NCc1ccccc1)C(c1cccnc1)N(C(=O)c1csnn1)c1ccc(F)cc1` (stereo not given), 5.05% (inactive); in that of `CCCCn1c(N)c(N(CCOC)C(=O)c2oc3ccc(OC)cc3c2C)c(=O)[nH]c1=O`, -1.46% (inactive).
For `Nc1c(C(=O)c2cccs2)sc2nsc(SCCN3CCCCC3)c12`, the activity score is -10.6% (inactive).
In the case of `N#C/C=C\Oc1ccc(Cl)cc1N` it was -86.8% (inactive); in that of `CCn1c(CC(=O)Nc2ccccc2C)nnc1SCC(=O)NC1=NCCS1`, -11.9% (inactive).
Under `Cc1ccccc1CN1C[C@@H]2C[C@@H](c3cn(C)nc3-c3ccccc3)N3CCC[C@@]23C1=O` stands -0.645% (inactive); under `CC(=O)NC(Cc1ccc(F)c(F)c1)C(=O)NC1CCN(c2nnnn2-c2ccccc2)CC1` (stereo not given), -5.96% (inactive).
Under `O=C(NC(=S)Nc1cccc2c(O)cccc12)c1cccc(Br)c1` stands -27% (inactive).
Take `O=C(NC1CC1)C(Cc1ccccc1)NS(=O)(=O)c1ccccc1F` (stereo not given): the activity score was 2.29% (inactive).
`C/C(CC(=O)Nc1ccc(N(C)C)cc1)=N\NC(=O)c1ccccc1F`: the activity score was -2.05% (inactive).
In the case of `CC(C)C1Nc2c(C(=O)O)cccc2C(Nc2ccccc2C(=O)O)C1(C)C` (stereo not given) it was 12.3% (inactive); in that of `CC(C)CCNC(=O)c1cccnc1Sc1ccccc1`, -10.2% (inactive).
As to `Cc1ccc(CS(=O)(=O)CCC(=O)NCc2ccc(F)cc2)cc1`, the activity score was -0.106% (inactive).
In the case of `Cc1ccc(C)c(N2CCN(C(=O)CCCCCn3c(=S)[nH]c4ccc(N5CCOCC5)cc4c3=O)CC2)c1` it was 13.3% (inactive).
As for `COC(=O)c1ccccc1NC(=O)CN(Cc1ccc(Cl)cc1)S(C)(=O)=O`, the activity score is -7.02% (inactive).
In the case of `CC(=O)N1C(=O)/C(=C2\SC(=S)N(NC(=O)c3ccc(O)cc3)C2=O)c2ccccc21` it was -6.71% (inactive); in that of `Cn1nccc1/C=N\NC(=O)c1ccc(Cl)cc1`, 7.4% (inactive).
Turning to `N#CCSc1nc2ccc(N3CCOCC3)cc2c(=O)n1CCc1ccccc1`, the activity score was -15.9% (inactive).
In the case of `Cc1ccc(NS(=O)(=O)c2ccc(C(C)(C)C)cc2)cn1` it was -9.91% (inactive); in that of `CCn1cc(CN2CCC(C(=O)Nc3cccc(-c4cccc(Cl)c4)c3)CC2)c(C)n1`, 3.2% (inactive); in that of `O=C1C2C3C=CC(C3)C2C(=O)N1c1ccc(S(=O)(=O)Nc2nccs2)cc1` (stereo not given), -1.69% (inactive).
With `CCOC(=O)c1nn(-c2ccccc2F)c2nc(Nc3ccccc3)cc(=O)n12`, the activity score was -12.8% (inactive).
Under `COc1ccc(NC(=O)C/C(C)=N/NC(=O)c2cnccn2)cc1Cl` stands 4.46% (inactive).
Under `CC(=O)Nc1cccc(OCC(=O)/C=C2\N(C)c3ccccc3C2(C)C)c1` stands -11.1% (inactive).
In the case of `COc1cccc(COC(=O)C2CCN(S(=O)(=O)c3ccc(Cl)cc3)CC2)c1OC` it was 10.3% (inactive); in that of `CCNC(=O)CC1C(=O)N(c2ccc(OC)cc2)C(=O)N1CCOC` (stereo not given), 13.9% (inactive); in that of `O=C(Cc1ccccc1)Nc1c(Cl)ccc2nsnc12`, 16.1% (inactive).
As to `O=c1[nH]cnc(O)c1C(c1ccc(F)cc1)c1c(O)nc[nH]c1=O`, the activity score is -1.62% (inactive).
Turning to `Cc1ccc(-c2cc(C(=O)NCc3cn(C)nc3C)c3cc(Br)ccc3n2)cc1`, the activity score was 2.61% (inactive).
Under `O=C(O)Cn1c(Cc2ccccc2)nc2ccccc21` stands -5.1% (inactive).
In the case of `CC(=O)Nc1ccc(NC(=O)[C@@H](NC(=O)c2cccc(C)c2)C(C)C)cc1` it was -9.42% (inactive); in that of `Cc1ccc(S(=O)(=O)C2C(=O)NC3(C)CC2c2ccccc2O3)cc1` (stereo not given), 1.24% (inactive).
Regarding `CC(C)c1ccc(OCC(O)CN2CCN(c3ccccn3)CC2)cc1` (stereo not given), the activity score was -11.9% (inactive).
In the case of `CCCCn1c(N)c(N(CCOC)C(=O)c2cccc(OCc3ccccc3)c2)c(=O)[nH]c1=O` it was -6.78% (inactive).
For `Cn1ncc(N2CCN(S(=O)(=O)c3ccc(Br)cc3)CC2)c(Cl)c1=O`, the activity score is 13.7% (inactive).
In the case of `CN(CCO)c1ccc(/C=N/Nc2nncc3ccccc23)cc1` it was -9.02% (inactive); in that of `CCOc1ccccc1N1C(=O)CC(Sc2nccc(C)n2)C1=O` (stereo not given), 13.3% (inactive); in that of `CC1C(=O)NC(=O)C1c1ccccc1` (stereo not given), -10.6% (inactive).
Consider `Cc1ccc(NC(=O)C(=O)NCC2CCN(C(=O)c3cccc([N+](=O)[O-])c3)CC2)cc1`, for which the activity score is 15.6% (inactive).
In the case of `CCn1c(Cc2ccc(OC)cc2)nnc1SCC(=O)Nc1ccc(N2CCOCC2)cc1` it was -14.5% (inactive); in that of `Cc1[nH]n(C(N)=S)c(=O)c1N=Nc1ccc(Cl)cc1Cl`, -14.2% (inactive); in that of `CN(C)Cc1ccccc1C1(O)c2ccccc2CSc2ccccc21` (stereo not given), -2.69% (inactive).
In the case of `CN(C)Cc1c(O)ccc2c(=O)c(-c3ccccc3Cl)coc12` it was 8.63% (inactive); in that of `Cn1cc(S(=O)(=O)NC(c2ccccc2)c2ccccc2)c(=O)n(C)c1=O`, -1.67% (inactive).
As to `FC(F)(F)c1cc(C(F)(F)F)c2ccc(N3CCN(c4ccccc4)CC3)nc2n1`, the activity score is -28.1% (inactive).
As to `Cc1c(Nc2nc3ccccc3nc2NS(=O)(=O)c2cccs2)c(=O)n(-c2ccccc2)n1C`, the activity score is -9.51% (inactive).
In the case of `O=C(C1CCN(c2nnc(-n3cccc3)s2)CC1)N1CCc2ccccc2C1` it was 9.11% (inactive); in that of `O=C(CCCCCn1c(=S)[nH]c2ccsc2c1=O)NC1CCCCC1`, -14.5% (inactive).
Under `CCN(CC)CC(=O)Nc1nn(-c2ccccc2)nc1C(N)=O` stands 3.8% (inactive).
Under `O=C(O)CCCn1cc(NC(=O)COc2cccc(Cl)c2)cn1` stands -6.55% (inactive); under `CC1CN(C(=O)COC(=O)c2cccc(NS(=O)(=O)c3ccccc3)c2)CC(C)O1` (stereo not given), 2% (inactive).
For the compound `CC(=O)Nc1ccc(NC(=O)CS(=O)(=O)c2cn(CC(=O)N3CCCCC3)c3ccccc23)cc1`, the activity score is 4.41% (inactive).
For the compound `COC(=O)Nc1ccc(S(=O)(=O)N(C)CC(F)(F)C(F)F)cc1`, the activity score was 3.96% (inactive).
As for `CCc1ccc2nc3sc(C(=O)Nc4nnc(CC)s4)c(N)c3cc2c1`, the activity score was 34.8% (inactive).
In the case of `Cc1ccc(C(=O)N/C(=C\c2cn(C)c3ccccc23)C(=O)N2CCN(C)CC2)cc1` it was -4.13% (inactive).
